For 17 compounds, inhibition results are on record in ChEMBL document CHEMBL1961873, “Compounds: GSK PKIS; Assays: Nanosyn kinase panel” (2012).

In assay [1] the target is RAC-alpha serine/threonine-protein kinase (Homo sapiens) (UniProt P31749). As to conditions: at 0.1 µM.
Assay [2] has the same target. The following applies: at 1 µM.
Assay [3] deals with RAC-beta serine/threonine-protein kinase (Homo sapiens) (UniProt P31751). The following applies: at 0.1 µM.
Assay [4] has the same target. As to conditions: at 1 µM.
Assay [5] has as its target RAC-gamma serine/threonine-protein kinase (Homo sapiens) (UniProt Q9Y243). As to conditions: at 0.1 µM.
Assay [6] shares this target. The following applies: at 1 µM.
Assay [7] deals with G protein-coupled receptor kinase 6 (Homo sapiens) (UniProt P43250). The following applies: at 0.1 µM.
Assay [8] has the same target. As to conditions: at 1 µM.
Assay [9] deals with T1, Rhodopsin kinase GRK7 (Homo sapiens) (UniProt Q8WTQ7).
T1 sequence (whole entry): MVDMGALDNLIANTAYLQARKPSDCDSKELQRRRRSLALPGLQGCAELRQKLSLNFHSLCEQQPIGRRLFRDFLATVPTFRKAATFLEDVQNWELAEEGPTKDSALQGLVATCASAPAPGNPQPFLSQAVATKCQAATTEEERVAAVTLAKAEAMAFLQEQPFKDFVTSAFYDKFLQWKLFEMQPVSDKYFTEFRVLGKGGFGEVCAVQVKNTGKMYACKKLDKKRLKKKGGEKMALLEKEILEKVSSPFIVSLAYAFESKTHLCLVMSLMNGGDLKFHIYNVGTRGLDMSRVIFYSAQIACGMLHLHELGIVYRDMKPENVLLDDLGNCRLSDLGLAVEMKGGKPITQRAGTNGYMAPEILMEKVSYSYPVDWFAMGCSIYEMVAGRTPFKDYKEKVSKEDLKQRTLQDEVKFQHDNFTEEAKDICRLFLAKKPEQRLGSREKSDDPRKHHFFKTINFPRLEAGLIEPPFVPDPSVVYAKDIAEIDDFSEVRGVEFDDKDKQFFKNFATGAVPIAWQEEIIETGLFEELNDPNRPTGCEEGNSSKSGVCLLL
The following applies: at 0.1 µM.

Assay [10] concerns the target T1, Rhodopsin kinase GRK7 (Homo sapiens). The following applies: at 1 µM.

Sequence of RAC-alpha serine/threonine-protein kinase (Homo sapiens) (P31749 whole entry): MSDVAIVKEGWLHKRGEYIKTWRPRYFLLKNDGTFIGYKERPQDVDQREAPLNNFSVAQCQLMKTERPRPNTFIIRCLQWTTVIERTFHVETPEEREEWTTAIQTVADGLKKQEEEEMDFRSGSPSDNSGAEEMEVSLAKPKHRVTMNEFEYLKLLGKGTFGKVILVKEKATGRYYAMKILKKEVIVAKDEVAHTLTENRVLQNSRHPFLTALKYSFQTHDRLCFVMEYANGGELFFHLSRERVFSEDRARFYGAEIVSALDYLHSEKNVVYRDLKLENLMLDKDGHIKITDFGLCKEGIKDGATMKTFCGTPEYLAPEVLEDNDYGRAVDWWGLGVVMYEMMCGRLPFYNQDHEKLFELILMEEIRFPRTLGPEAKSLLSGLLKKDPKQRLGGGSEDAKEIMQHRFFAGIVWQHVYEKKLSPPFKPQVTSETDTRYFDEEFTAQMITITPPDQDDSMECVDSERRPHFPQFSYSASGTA
Sequence of RAC-gamma serine/threonine-protein kinase (Homo sapiens) (Q9Y243 whole entry): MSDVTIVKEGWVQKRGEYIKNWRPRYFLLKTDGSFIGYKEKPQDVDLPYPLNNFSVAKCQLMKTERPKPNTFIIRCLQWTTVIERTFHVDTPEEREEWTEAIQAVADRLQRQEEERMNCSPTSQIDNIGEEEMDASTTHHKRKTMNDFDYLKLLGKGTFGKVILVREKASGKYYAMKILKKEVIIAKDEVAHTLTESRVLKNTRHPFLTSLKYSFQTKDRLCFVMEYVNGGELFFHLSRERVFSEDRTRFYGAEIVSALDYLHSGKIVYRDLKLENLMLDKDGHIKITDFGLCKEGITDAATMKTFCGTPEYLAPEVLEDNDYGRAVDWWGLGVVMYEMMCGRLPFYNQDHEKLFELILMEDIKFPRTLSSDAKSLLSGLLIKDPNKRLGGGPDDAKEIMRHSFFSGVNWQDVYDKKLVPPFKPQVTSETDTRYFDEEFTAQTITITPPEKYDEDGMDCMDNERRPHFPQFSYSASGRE
Sequence of G protein-coupled receptor kinase 6 (Homo sapiens) (P43250 whole entry, looked up): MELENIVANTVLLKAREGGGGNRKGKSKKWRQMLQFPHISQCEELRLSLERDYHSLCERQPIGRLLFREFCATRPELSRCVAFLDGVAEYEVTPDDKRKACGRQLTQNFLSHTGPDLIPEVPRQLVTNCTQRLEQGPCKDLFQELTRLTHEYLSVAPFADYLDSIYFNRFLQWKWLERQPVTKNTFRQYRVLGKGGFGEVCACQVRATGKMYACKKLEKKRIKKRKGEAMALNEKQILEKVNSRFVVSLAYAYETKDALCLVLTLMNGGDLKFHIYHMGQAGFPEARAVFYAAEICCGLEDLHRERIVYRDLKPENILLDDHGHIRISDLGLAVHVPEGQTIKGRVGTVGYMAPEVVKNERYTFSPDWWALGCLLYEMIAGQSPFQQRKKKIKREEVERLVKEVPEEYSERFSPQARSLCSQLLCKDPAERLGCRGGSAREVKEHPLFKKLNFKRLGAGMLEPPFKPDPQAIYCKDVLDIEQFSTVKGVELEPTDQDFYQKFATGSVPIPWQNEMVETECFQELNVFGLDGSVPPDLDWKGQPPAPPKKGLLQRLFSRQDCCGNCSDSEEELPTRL
Sequence of RAC-beta serine/threonine-protein kinase (Homo sapiens) (P31751 whole entry): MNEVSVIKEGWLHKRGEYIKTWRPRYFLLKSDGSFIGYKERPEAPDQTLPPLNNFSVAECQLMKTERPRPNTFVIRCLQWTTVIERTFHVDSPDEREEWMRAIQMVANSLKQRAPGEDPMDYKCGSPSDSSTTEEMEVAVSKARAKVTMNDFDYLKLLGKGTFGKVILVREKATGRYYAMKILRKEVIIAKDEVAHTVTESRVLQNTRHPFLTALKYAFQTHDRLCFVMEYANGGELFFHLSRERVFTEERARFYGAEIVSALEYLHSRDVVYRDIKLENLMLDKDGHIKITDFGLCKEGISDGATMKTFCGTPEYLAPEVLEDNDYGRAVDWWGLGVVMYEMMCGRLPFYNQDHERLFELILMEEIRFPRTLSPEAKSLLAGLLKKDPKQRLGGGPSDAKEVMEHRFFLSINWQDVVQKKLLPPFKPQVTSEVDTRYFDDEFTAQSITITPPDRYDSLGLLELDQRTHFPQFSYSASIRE

On to `CCn1c(-c2nonc2N)nc2c(C#CC(C)(C)O)ncc(OC3CCNCC3)c21`, for which the inhibition in [1] was 70.1%; in assay [2], 92.8%; in assay [3], 85.2%; in assay [4], 95.5%; in assay [5] it was 74.7%; in assay [6], 94.2%. In addition, the inhibition in assay [7] is 4.09%; in assay [8], 7.13%; in [9], 7.74%; in assay [10], 17%.

For `COc1cccc(-c2c[nH]c3c(N/N=C/c4ccncc4)ncnc23)c1`, the inhibition in assay [1] was 1.29%; in [2], 0.32%; in assay [3] it was 1.22%; in assay [4] it was -0.06%; in [5] it was 1.48%; in [6], -0.22%. For the same compound, the inhibition in assay [7] was -1.66%; in assay [8], -7.11%; in assay [9] it was 0.28%; in [10], -6.92%.

For `O=C(O[C@H]1CN[C@H](C#Cc2cc3ncnc(Nc4ccc(Cc5ccccc5)cc4)c3s2)C1)N1CCOCC1`, the inhibition is -0.07% in assay [1]; 1.54% in assay [2]; 0.98% in [3]; 1.79% in [4]; 0.38% in [5]; 1.99% in assay [6]. The inhibition in [7] was -0.99%; in assay [8], 1.46%; in assay [9], 5.43%; in [10], 0.52%.

As for `FC(F)(F)c1cccc(-c2nn3ncccc3c2-c2ccnc(Nc3ccc4c(c3)OCCO4)n2)c1`, the inhibition in assay [1] amounted to 0.59%; in assay [2] it was 1.44%; in [3], 2.75%; in [4], 1.12%; in assay [5], 1.47%; in [6] it was 0.72%. Also, the inhibition in [7] was -1.22%; in [8] it was -2.46%; in assay [9], 1.8%; in assay [10] it was 1.11%.

Regarding `c1ccc(-c2nc3n(c2-c2ccc4c(c2)OCO4)CCC3)nc1`, the inhibition in assay [1] turned out to be 0.15%; in assay [2], 0.19%; in [3], 0.67%; in assay [4] it was 0.83%; in assay [5] it was 0.55%; in assay [6] it was 0.06%. For the same compound, the inhibition in assay [7] is 3.19%; in assay [8], 2.38%; in [9], 1.13%; in [10], 3.19%.

Take `CC(C)COC(=O)c1ccc2c(c1)/C(=C/Nc1ccc(S(N)(=O)=O)cc1)C(=O)N2`: the inhibition in assay [1] was found to be 1.6%; in assay [2] it was 2.22%; in assay [3] it was 0.67%; in [4], 1.73%; in assay [5], 1.5%; in assay [6], 6.82%. Besides, the inhibition in [7] was 1.33%; in assay [8] it was 10.1%; in assay [9], -4.26%; in assay [10], 9.41%.

In the case of `Fc1ccc(-c2nn3ncccc3c2-c2ccnc(Nc3ccc4c(c3)OCCO4)n2)cc1`, the inhibition in assay [1] is 0.05%; in assay [2], 0.97%; in [3], 1.99%; in [4], 1.14%; in [5], 0.88%; in assay [6] it was 1.56%. The inhibition was found to be 2.14% in assay [7], 1.87% in [8], 1.38% in assay [9] and 5.57% in assay [10].

For the compound `CCOc1ccc2c(-c3ccnc(Nc4cccc(C(F)(F)F)c4)n3)cnn2n1`, the inhibition was 0.26% in assay [1]; 0.31% in assay [2]; 0.57% in assay [3]; 1.35% in [4]; -0.38% in [5]; 4.77% in assay [6]. The inhibition in assay [7] was -2.91%; in assay [8] it was -2.59%; in assay [9], 3.77%; in assay [10], 0.86%.

As to `CCc1nn2ncccc2c1-c1ccnc(NC2CC2)n1`, the inhibition is 0.3% in assay [1]; 0.03% in assay [2]; -0.16% in assay [3]; 0.84% in [4]; 0.81% in [5]; 0.1% in assay [6]. Moreover, the inhibition in [7] stood at 3.01%; in assay [8], 4.64%; in assay [9] it was 3.97%; in [10], 1.72%.

With `N#Cc1c(NC(=O)c2ccc(F)cc2)sc2c1CCCC2`, the inhibition in assay [1] was -0.22%; in [2] it was 0.69%; in assay [3], 0.36%; in assay [4] it was 0.77%; in assay [5] it was 2.13%; in [6] it was 0.2%. The inhibition in [7] turned out to be 2.85%; in assay [8], 4.08%; in assay [9], 0.7%; in assay [10], 4.43%.

As for `O=C(Nc1n[nH]c2cc(-c3ccc(F)cc3)ccc12)C1CC1`, the inhibition amounted to 0.61% in assay [1]; 1.36% in assay [2]; 1.62% in [3]; 1.6% in assay [4]; 0.49% in assay [5]; 1.05% in assay [6]. Moreover, the inhibition came to 1.59% in assay [7], 1.04% in assay [8], 4.1% in assay [9] and 7.25% in assay [10].

As for `CC(C)(CO)CNC(=O)c1ccc2c(c1)/C(=N/Nc1ccc(S(N)(=O)=O)cc1)C(=O)N2`, the inhibition in assay [1] was 0.16%; in assay [2], -0.56%; in [3], -1.39%; in assay [4], 0.25%; in assay [5] it was -0.59%; in assay [6], 2.3%. The inhibition in [7] was 0.67%; in assay [8], 9.38%; in [9], 2.93%; in assay [10], -0.41%.

`CCN1CCC(CC(=O)Nc2n[nH]c3nnc(-c4cccc(F)c4F)cc23)CC1`: the inhibition was 0.38% in [1]; 0.44% in assay [2]; -1.36% in assay [3]; 0.79% in assay [4]; -0.3% in [5]; 3.08% in assay [6]. Further, the inhibition in assay [7] turned out to be 1.19%; in assay [8], 2.16%; in [9], 6.3%; in assay [10], 3.7%.

Consider `CCn1c(-c2nonc2N)nc2cnc(Oc3cccc(NC(=O)c4ccc(N(C)C)cc4)c3)cc21`, for which the inhibition in [1] is 0.51%; in assay [2], 7.63%; in assay [3], 0.71%; in assay [4], 8.4%; in assay [5], 1.82%; in assay [6], 10.2%. Further, the inhibition in assay [7] was determined as 0.82%; in [8] it was 2.85%; in assay [9], 2.74%; in assay [10], 4.11%.

`CC(=O)Nc1cccc(C#Cc2cncnc2Nc2ccc(OCc3cccc(F)c3)c(Cl)c2)c1`: the inhibition was found to be 0.35% in assay [1]; 2.86% in [2]; 1.58% in assay [3]; 1.24% in [4]; 0.94% in assay [5]; 1.39% in [6]. For the same compound, the inhibition in [7] is 0.81%; in [8] it was -1.5%; in [9], 3.04%; in assay [10], -3.08%.

In the case of `CN1CCC(n2cnc(-c3ccc(F)cc3)c2-c2ccnc(N)n2)CC1`, the inhibition in assay [1] is 0.24%; in assay [2], 0.29%; in assay [3] it was 0.39%; in assay [4], 0.66%; in [5] it was 2.57%; in assay [6] it was 2.05%. For the same compound, the inhibition in assay [7] came out at 1.6%; in assay [8], 2.25%; in assay [9], 3.11%; in assay [10], 5.7%.

For `COc1ccc(-c2oc3ncnc(N)c3c2-c2ccc(NC(=O)Nc3cc(C(F)(F)F)ccc3F)cc2)cc1`, the inhibition in [1] stood at 1.18%; in [2], 1.66%; in assay [3] it was 3.21%; in assay [4], 2.57%; in [5], 1.23%; in assay [6], 2.55%. In addition, the inhibition in [7] came out at 4.19%; in assay [8], 12.7%; in assay [9], 4.51%; in [10] it was 22%.
